Results on six compounds are retold here after PubChem BioAssay (EPA / NIEHS).

The AC50 is the concentration giving half of the maximal activity seen.

Active and inactive are the calls of the source. The calls were made as follows: active = hit-call score of the fitted dose curve at least 0.9, where 1 is the maximum; inactive = score below 0.9.

Common to all, as to settings: mRNA level, 48 h; actives raise or lower the signal
Read-out in test [1]: adenosine kinase (ADK) gene, ADK (gene 132)
Nature of the test: LTEA_HepaRG_ADK: Life Technologies and Expression Analysis (LTEA) Assay for adenosine kinase (ADK) gene using HepaRG (AID 2283471). The method, boiled down:
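Differentiated HepaRG cells dosed 48 h in serum-free induction medium, 0.5% DMSO vehicle, eight half-log concentrations from 100 uM, in duplicate. ADK mRNA by TaqMan qRT-PCR normalised to ACTB, GAPDH, POLR2A; bidirectional fit versus DMSO.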

Read-out in test [2]: Alpha-fetoprotein (AFP) gene, AFP (gene 174)
Briefly: LTEA_HepaRG_AFP: Life Technologies and Expression Analysis (LTEA) Assay for Alpha-fetoprotein (AFP) gene using HepaRG (AID 2283472). Summed up: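 After a 48 h plating period, cells are moved to serum-free induction medium and dosed in duplicate (100 uM maximum, half-log dilutions, 0.5% DMSO) for another 48 h. Total RNA goes to TaqMan qRT-PCR; AFP signal is housekeeping-normalized.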

Read-out in a further test: BCL2L11 (gene 10018)
Briefly: LTEA_HepaRG_BCL2L11: Life Technologies and Expression Analysis (LTEA) Assay for Bcl-2 (BCL2L11) gene using HepaRG (AID 2283473). The method, boiled down:
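HepaRG, 48 h exposure, 8-pt half-log series from 100 uM in 0.5% DMSO, duplicates; qRT-PCR (Fluidigm TaqMan) for BCL2L11, housekeeping-normalized; bidirectional curve fit relative to DMSO baseline.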

Read-out in test [3]: Apolipoprotein A-V (APOA5) gene, APOA5 (gene 116519)
Nature of the test: LTEA_HepaRG_APOA5: Life Technologies and Expression Analysis (LTEA) Assay for Apolipoprotein A-V (APOA5) gene using HepaRG (AID 2283474). Summed up:
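HepaRG, 48 h chemical exposure in serum-free induction medium, 8-pt half-log series (top 100 uM), 0.5% DMSO vehicle, duplicates. Readout: APOA5 mRNA by qRT-PCR, housekeeping-normalized; bidirectional fit vs DMSO baseline.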

Read-out in test [4]: Apoptosis regulator Bcl-2 (Homo sapiens) (UniProt P10415)
Nature of the test: LTEA_HepaRG_BCL2: Life Technologies and Expression Analysis (LTEA) Assay for Bcl-2 gene using HepaRG (AID 2283475). Summed up: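 Expression change of BCL2 mRNA in HepaRG after 48 h dosing, quantified by TaqMan qRT-PCR against three endogenous controls. Concentration-response used eight points up to 100 uM, vehicle 0.5% DMSO.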

Read-out in test [5]: Bcl-2 (BID) gene, BID (gene 637)
Nature of the test: LTEA_HepaRG_BID: Life Technologies and Expression Analysis (LTEA) Assay for Bcl-2 (BID) gene using HepaRG (AID 2283476). Summed up: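 Gain or loss of BID expression is fitted relative to 0.5% DMSO vehicle. Human HepaRG liver cells received a 48 h chemical exposure over an eight-point concentration range.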

Read-out in another test: Caspase-3 (Homo sapiens) (UniProt P42574)
Nature of the test: LTEA_HepaRG_CASP3: Life Technologies and Expression Analysis (LTEA) Assay for cysteine-aspartic acid protease (CASP3) using HepaRG (AID 2283477). The method, boiled down:
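HepaRG, 48 h exposure, 8 conc. (top 100 uM, half-log steps, duplicate), 0.5% DMSO vehicle; qRT-PCR of CASP3 transcript, housekeeping-normalised (ACTB/GAPDH/POLR2A); bidirectional curve fit vs DMSO baseline.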

Read-out in test [6]: Cytochrome P450 (CYP24A1), CYP24A1 (gene 1591)
Nature of the test: LTEA_HepaRG_CYP24A1: Life Technologies and Expression Analysis (LTEA) Assay for Cytochrome P450 (CYP24A1) using HepaRG (AID 2283478). Summed up: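 qRT-PCR read-out: CYP24A1 transcript levels normalized to three housekeeping genes, bidirectional curve fits against 0.5% DMSO baseline. Human HepaRG cells treated 48 h with chemicals at eight concentrations from 100 uM in half-log steps.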

Read-out in test [7]: Cytochrome P450 (CYP1A2), CYP1A2 (gene 1544)
Nature of the test: LTEA_HepaRG_CYP1A2: Life Technologies and Expression Analysis (LTEA) Assay for Cytochrome P450 (CYP1A2) using HepaRG (AID 2283479). Summed up:
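HepaRG, 48 h exposure, top 100 uM, half-log 8-pt, 0.5% DMSO vehicle, duplicates. Readout: TaqMan qRT-PCR of CYP1A2 mRNA, housekeeping-normalized (ACTB/GAPDH/POLR2A). Gain/loss fit relative to DMSO baseline.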

Read-out in test [8]: cysteine-aspartic acid protease (CASP8), CASP8 (gene 841)
Briefly: LTEA_HepaRG_CASP8: Life Technologies and Expression Analysis (LTEA) Assay for cysteine-aspartic acid protease (CASP8) using HepaRG (AID 2283480). The method, boiled down:
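Differentiated HepaRG cells in serum-free induction medium, 48 h exposure, eight-point half-log series from 100 uM in 0.5% DMSO, duplicates. CASP8 mRNA by qRT-PCR, normalized to ACTB, GAPDH, POLR2A; bidirectional fit versus DMSO.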

Read-out in test [9]: Cytochrome P450 (CYP2B6), CYP2B6 (gene 1555)
Nature of the test: LTEA_HepaRG_CYP2B6: Life Technologies and Expression Analysis (LTEA) Assay for Cytochrome P450 (CYP2B6) using HepaRG (AID 2283481). Summed up: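 Read-out is CYP2B6 mRNA by TaqMan qRT-PCR, normalized to three housekeeping genes and fitted bidirectionally against 0.5% DMSO baseline. Human HepaRG cells received test chemicals for 48 h, top concentration 100 uM, half-log dilutions.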

Read-out in test [10]: Cytochrome P450 2C19 (Homo sapiens) (UniProt P33261)
Nature of the test: LTEA_HepaRG_CYP2C19: Life Technologies and Expression Analysis (LTEA) Assay for CYP2C19 using HepaRG (AID 2283482). The method, boiled down: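 HepaRG, 48 h chemical exposure, 8-pt half-log series from 100 uM in 0.5% DMSO, duplicates. Readout: CYP2C19 mRNA by TaqMan qRT-PCR, housekeeping-normalized. Bidirectional fit vs DMSO baseline; phenobarbital 1mM as induction control.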

Read-out in a further test: CYP2C8 (gene 1558)
Nature of the test: LTEA_HepaRG_CYP2C8: Life Technologies and Expression Analysis (LTEA) Assay for CYP2C8 using HepaRG (AID 2283483). Summed up: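 Differentiated HepaRG cells in serum-free induction medium exposed 48 h in duplicate to 8 half-log concentrations from 100 uM in 0.5% DMSO. CYP2C8 mRNA by qRT-PCR normalized to ACTB, GAPDH, POLR2A; bidirectional fit versus DMSO.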

Read-out in the next test: CYP2C9 (gene 1559)
Nature of the test: LTEA_HepaRG_CYP2C9: Life Technologies and Expression Analysis (LTEA) Assay for CYP2C9 using HepaRG (AID 2283484). Summed up: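 Differentiated human HepaRG cells in serum-free induction medium were exposed 48 h to chemicals in 8-point half-log series from 100 uM (0.5% DMSO), in duplicate. CYP2C9 mRNA was measured by qRT-PCR, normalized to ACTB/GAPDH/POLR2A, with bidirectional fitting versus DMSO.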

Read-out in another test: CYP2E1 (gene 1571)
Nature of the test: LTEA_HepaRG_CYP2E1: Life Technologies and Expression Analysis (LTEA) Assay for CYP2E1 using HepaRG (AID 2283485). Summed up: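 Differentiated HepaRG cells were treated in duplicate for 48 h with chemicals in 0.5% DMSO, from 100 uM downward in half-log dilutions. RNA was then analysed by qRT-PCR for CYP2E1 induction or loss.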

Read-out in a further test: CYP4A11 (gene 1579)
Nature of the test: LTEA_HepaRG_CYP4A11: Life Technologies and Expression Analysis (LTEA) Assay for CYP4A11 using HepaRG (AID 2283486). Summed up:
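CYP4A11 transcript levels were quantified by TaqMan qRT-PCR after HepaRG human liver cells were treated for 48 hours with test chemicals (top 100 uM, half-log dilutions, 0.5% DMSO). Gain or loss of signal was fitted relative to DMSO.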

Read-out in test [11]: Cytochrome P450 3A4 (Homo sapiens) (UniProt P08684)
Briefly: LTEA_HepaRG_CYP3A4: Life Technologies and Expression Analysis (LTEA) Assay for CYP3A4 using HepaRG (AID 2283487). Summed up:
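Differentiated HepaRG cells in serum-free induction medium exposed in duplicate for 48 h to 8 half-log concentrations up to 100 uM in 0.5% DMSO. CYP3A4 mRNA measured by qRT-PCR normalized to ACTB, GAPDH and POLR2A; bidirectional fit versus DMSO.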

Read-out in test [12]: DNA damage-inducible transcript 3 (DDIT3), DDIT3 (gene 1649)
Briefly: LTEA_HepaRG_DDIT3: Life Technologies and Expression Analysis (LTEA) Assay for DNA damage-inducible transcript 3 (DDIT3) using HepaRG (AID 2283488). Summed up: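 Changes in DDIT3 transcript, in either direction relative to 0.5% DMSO vehicle, were quantified by TaqMan qRT-PCR after 48 h chemical exposure of HepaRG cells at 8 concentrations, maximum 100 uM.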

Read-out in test [13]: Pro-epidermal growth factor (Homo sapiens) (UniProt P01133)
Nature of the test: LTEA_HepaRG_EGF: Life Technologies and Expression Analysis (LTEA) Assay for Epidermal growth factor (EGF) using HepaRG (AID 2283489). Summed up: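 qRT-PCR readout of EGF transcript after 48 h chemical exposure of HepaRG cells; eight concentrations from 100 uM down in half-log steps, duplicate wells, 0.5% DMSO vehicle. Bidirectional curve fitting against DMSO baseline.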

Read-out in test [14]: Early growth response protein 1 (EGR1) transcription factor, EGR1 (gene 1958)
Briefly: LTEA_HepaRG_EGR1: Life Technologies and Expression Analysis (LTEA) Assay for Early growth response protein 1 (EGR1) transcription factor using HepaRG (AID 2283490). Summed up: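 Differentiated HepaRG cells in serum-free induction medium exposed 48 hours, duplicate, to 8 half-log concentrations up to 100 uM in 0.5% DMSO. EGR1 mRNA measured by TaqMan qRT-PCR, normalized to ACTB, GAPDH, POLR2A; bidirectional fit versus DMSO.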

Chain of Cytochrome P450 3A4 (Homo sapiens) (P08684 whole entry, looked up): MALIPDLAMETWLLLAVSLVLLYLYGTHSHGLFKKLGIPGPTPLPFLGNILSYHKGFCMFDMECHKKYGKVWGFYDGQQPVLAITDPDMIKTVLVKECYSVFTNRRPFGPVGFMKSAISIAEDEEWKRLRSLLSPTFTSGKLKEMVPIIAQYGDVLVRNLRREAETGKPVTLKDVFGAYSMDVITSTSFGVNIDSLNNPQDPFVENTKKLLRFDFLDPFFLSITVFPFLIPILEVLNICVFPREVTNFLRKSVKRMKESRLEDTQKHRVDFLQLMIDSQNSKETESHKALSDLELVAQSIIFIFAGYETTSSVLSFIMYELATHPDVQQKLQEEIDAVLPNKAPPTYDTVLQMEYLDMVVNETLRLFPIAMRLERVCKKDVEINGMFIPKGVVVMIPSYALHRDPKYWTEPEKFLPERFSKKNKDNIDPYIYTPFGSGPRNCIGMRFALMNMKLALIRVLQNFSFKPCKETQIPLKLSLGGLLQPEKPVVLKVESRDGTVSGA
Chain of Apoptosis regulator Bcl-2 (Homo sapiens) (P10415 whole entry, looked up): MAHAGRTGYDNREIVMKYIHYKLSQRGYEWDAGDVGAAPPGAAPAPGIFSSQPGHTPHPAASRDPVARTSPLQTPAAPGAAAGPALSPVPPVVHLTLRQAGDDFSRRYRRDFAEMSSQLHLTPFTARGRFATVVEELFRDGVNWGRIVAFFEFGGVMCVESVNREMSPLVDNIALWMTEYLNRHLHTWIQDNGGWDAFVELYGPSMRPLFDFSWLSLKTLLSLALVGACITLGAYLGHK
Chain of Cytochrome P450 2C19 (Homo sapiens) (P33261 whole entry, looked up): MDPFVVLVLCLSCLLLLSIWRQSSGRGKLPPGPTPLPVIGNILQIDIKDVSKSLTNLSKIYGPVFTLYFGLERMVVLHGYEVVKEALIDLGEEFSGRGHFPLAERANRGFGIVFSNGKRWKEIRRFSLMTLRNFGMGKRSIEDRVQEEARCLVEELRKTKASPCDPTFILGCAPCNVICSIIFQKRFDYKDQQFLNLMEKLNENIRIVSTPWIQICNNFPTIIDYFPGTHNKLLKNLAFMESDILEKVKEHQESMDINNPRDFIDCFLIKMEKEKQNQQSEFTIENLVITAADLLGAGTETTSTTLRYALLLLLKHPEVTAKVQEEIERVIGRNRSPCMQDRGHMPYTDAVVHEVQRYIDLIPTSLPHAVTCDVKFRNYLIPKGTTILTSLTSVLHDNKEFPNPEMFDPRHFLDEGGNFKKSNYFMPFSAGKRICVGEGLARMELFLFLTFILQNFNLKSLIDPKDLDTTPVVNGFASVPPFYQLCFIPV
Chain of Caspase-3 (Homo sapiens) (P42574 whole entry, looked up): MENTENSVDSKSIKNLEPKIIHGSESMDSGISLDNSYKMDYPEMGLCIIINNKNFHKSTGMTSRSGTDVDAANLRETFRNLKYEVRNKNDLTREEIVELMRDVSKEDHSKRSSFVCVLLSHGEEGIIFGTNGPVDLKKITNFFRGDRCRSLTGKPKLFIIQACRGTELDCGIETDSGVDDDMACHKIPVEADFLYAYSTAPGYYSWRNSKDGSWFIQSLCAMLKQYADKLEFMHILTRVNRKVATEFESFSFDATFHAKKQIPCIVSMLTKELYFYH

Take `NC(=O)N(O)[C@@H]1C=C[C@H](Oc2cccc(Oc3ccc(F)cc3)c2)C1`: the compound was called inactive (in test [1]; in test [5]; in the test with Caspase-3 (Homo sapiens); in test [6]; in test [8]; in test [13]). In addition, the AC50 is 20.2 µM (active) in [2]; 12.3 µM (active) in the test with BCL2L11 (gene 10018); 37.7 µM (active) in test [3]; 73.9 µM (active) in [4]; 21.2 µM (active) in test [7]; 34.4 µM (active) in test [9]. Moreover, the AC50 in test [10] is 76.7 µM (active); with CYP2C8 (gene 1558) it was 27.3 µM (active); with CYP2C9 (gene 1559), 58.8 µM (active); in the test with CYP2E1 (gene 1571), 32.1 µM (active); with CYP4A11 (gene 1579) it was 30.8 µM (active); in test [11], 72.1 µM (active). Further, the AC50 in [12] was 35.1 µM (active); in test [14], 12.7 µM (active).
Consider `O=C(OCCOCCOC(=O)c1ccccc1)c1ccccc1`, for which the outcome (in [1]; in [2]; with BCL2L11 (gene 10018); in test [3]; in test [4]; in test [5]) was inactive. Further, the compound was classed as inactive (with Caspase-3 (Homo sapiens); in [6]; in test [8]; in [9]; in [10]; in the test with CYP2C8 (gene 1558)). For the same compound, the call (with CYP2C9 (gene 1559); with CYP2E1 (gene 1571); with CYP4A11 (gene 1579); in test [11]; in test [12]; in test [13]) was inactive. For the same compound, the outcome in [14] was inactive. Further, the half-maximal activity concentration (AC50) in [7] is 68.9 µM (active).
`CCCCCCCCCCCCN1CCCC1=O`: the call (in test [1]; in test [2]; with BCL2L11 (gene 10018); in test [3]; in [4]; in [5]) was inactive. Besides, the compound was classed as inactive (in the test with Caspase-3 (Homo sapiens); in [6]; in test [7]; in test [8]; in test [9]; in [10]). Besides, the outcome (with CYP2C8 (gene 1558); with CYP2C9 (gene 1559); in the test with CYP2E1 (gene 1571); with CYP4A11 (gene 1579); in test [11]; in test [12]) was inactive. Further, the call in [13] and in test [14] was inactive.
For `CCCCOCCO`, the compound was called inactive (in test [1]; in [2]; with BCL2L11 (gene 10018); in test [3]; in [4]; in test [5]). Further, the compound was classed as inactive (in the test with Caspase-3 (Homo sapiens); in test [6]; in test [7]; in [8]; in [9]; in test [10]). Besides, the compound was classed as inactive (in the test with CYP2C8 (gene 1558); with CYP2C9 (gene 1559); in the test with CYP2E1 (gene 1571); in the test with CYP4A11 (gene 1579); in [11]; in [12]). Moreover, the result in test [13] and in test [14] was inactive.
On to `CC(O)CO` (centres undefined), for which the compound was called inactive (in test [1]; in test [2]; with BCL2L11 (gene 10018); in test [3]; in [4]; in [5]). For the same compound, the call (with Caspase-3 (Homo sapiens); in test [6]; in test [7]; in [8]; in test [9]; in test [10]) was inactive. Besides, the result (in the test with CYP2C8 (gene 1558); with CYP2C9 (gene 1559); with CYP2E1 (gene 1571); in the test with CYP4A11 (gene 1579); in [11]; in test [12]) was inactive. Moreover, the result in test [13] and in [14] was inactive.
On to `CN1CCC[C@H]1c1cccnc1`, for which the compound was classed as inactive (in [1]; in test [2]; in the test with BCL2L11 (gene 10018); in test [3]; in [4]; in [5]). The compound was classed as inactive (with Caspase-3 (Homo sapiens); in test [6]; in [7]; in test [8]; in test [9]; in [10]). For the same compound, the call (with CYP2C8 (gene 1558); with CYP2E1 (gene 1571); with CYP4A11 (gene 1579); in [11]; in test [12]; in test [13]) was inactive. Also, the outcome in test [14] was inactive.
